Bioassay records deposited in PubChem by National Center for Advancing Translational Sciences (NCATS).
Shown are actives, neighbours in structure and some others; about 6% of the full set was active somewhere.
VDR inhibitor: vitamin D3 receptor (human) inhibition. VDR-SRC2-3 peptide fluorescence polarization, 2 h. actives 0.93% (n = 400,000). Potency, µM, hits mostly inhibitors. P11473
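FP read-out; VDR + SRC2-3 coactivator peptide; 23 nl compound by pintool; 2 h RT incubation; reagents held at 4 deg C, protected from light.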
Sfp PPTase inh: blocks B. subtilis Sfp PPTase activity. Q9F4F7. Biochemical Sfp PPTase activity, qHTS. Potency, µM, usual class: inhibitors. actives 3.5% (n = 310,000). AID 1490;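 further: the enzyme is Sfp with the accession as filed and its product quenches rhodamine fluorescence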
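Buffer: 50 mM Hepes-Na pH 7.6, 10 mM MgCl2, 0.01% Nonidet P-40, 0.01% BSA. Enzyme 15 nM, pre-exposed to compound 15 min; substrates then added and fluorescence change tracked over 30 min.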
Tau fibril ThT: tau fibrillization inhibition (ThT binding). P10636. recombinant tau K18 P301L, heparin-induced fibrillization, ThT fluorescence. Potency, µM (series often up to 57.4 µM), most hits filed as inhibitors. actives 2.1% (n = 270,000). AID 1460; further: nearly all actives have a fitted effect of over 55% in size
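Heparin-induced fibrillization of the P301L-mutant K18 repeat-domain fragment of human tau was followed by ThT binding in quantitative high-throughput format.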
PLK1 PBD inh: blocks phosphopeptide binding to human PLK1 polo-box domain. Plk1 PBD binding of FITC phosphopeptide, fluorescence polarization. actives 2.8% (n = 360,000). P53350. Potency, µM, usual class: inhibitors; further: series mostly up to about 57 µM; nearly all actives have a fitted effect of over 65% in size
Target sequence (P53350 whole entry, looked up, the tested form may be a part): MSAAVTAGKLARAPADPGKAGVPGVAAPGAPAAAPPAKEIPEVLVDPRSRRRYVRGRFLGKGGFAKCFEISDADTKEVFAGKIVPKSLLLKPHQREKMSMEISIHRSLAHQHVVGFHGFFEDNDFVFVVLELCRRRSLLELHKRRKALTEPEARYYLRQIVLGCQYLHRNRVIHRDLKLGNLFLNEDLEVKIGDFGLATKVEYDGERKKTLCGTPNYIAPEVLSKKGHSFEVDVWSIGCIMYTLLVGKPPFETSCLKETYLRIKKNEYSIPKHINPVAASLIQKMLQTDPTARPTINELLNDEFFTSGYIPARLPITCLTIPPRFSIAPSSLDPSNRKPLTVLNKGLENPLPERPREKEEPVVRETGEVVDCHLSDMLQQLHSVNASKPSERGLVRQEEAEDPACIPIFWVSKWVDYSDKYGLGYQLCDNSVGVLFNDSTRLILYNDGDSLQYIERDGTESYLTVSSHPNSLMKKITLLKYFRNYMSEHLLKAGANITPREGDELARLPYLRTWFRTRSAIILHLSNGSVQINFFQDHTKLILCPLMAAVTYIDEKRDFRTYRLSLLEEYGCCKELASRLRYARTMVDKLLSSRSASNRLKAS
Tau fluor cs: counter-screen for tau fibril formation inhibitors; tau K18 P301L Alexa594 fluorescence, heparin fibrillization; Potency, µM (titrated, usually from 57.7 µM); actives 0.93% (n = 280,000); AID 1463; further: nearly all actives have a fitted effect of over 55% in size
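Human tau K18 P301L (15 uM unlabeled, 0.24 uM Alexa 594-labeled) in 100 mM sodium acetate pH 7 with 20 uM heparin, 6 hr at 37 C. ThT 30 uM added, 1 hr ambient; Alexa 594 FP and total fluorescence read at 555/632 nm.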
Tau fibril FP: blocks human tau fibril formation measured by polarization; K18 P301L tau heparin fibrillization, Alexa594 FP, 6 h; actives 0.39% (n = 280,000); P10636; Potency, µM (top dose mostly 57.7 µM), usual class: inhibitors; further: nearly all actives have a fitted effect of over 55% in size
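FP of Alexa 594-tau after heparin (20 uM) induction. Substrate: human K18 P301L, 15 uM unlabeled, 0.24 uM labeled. Buffer 100 mM sodium acetate pH 7. 6 hr, 37 C.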
Each line names hits and unclear results; the compound was inactive in the other large screens; [ ] = dose if it differs, or a comment. The call rests on the fitted dose curve; in most records, active means well fitted curve in the direction sought with a large enough effect; inconclusive means small, poorly fitted or top-dose-only effect, or another doubt; inactive means no such curve, though single readings can be large; an effect the other way counts as inactive or inconclusive.

Cn1nc(C(=O)N2CCN(c3ccc(F)cc3)CC2)c2c1-c1ccccc1SC2	Tau fluor cs 7.1µM[quencher] (no result: Sfp PPTase inh, PLK1 PBD inh)
CCN1CCN(Cc2ccc(NC(=O)c3ccc(C)c(NC(=O)C(=O)c4c[nH]c5ccccc45)c3)cc2C(F)(F)F)CC1	Sfp PPTase inh 50µM, Tau fibril FP inconclusive
COc1ccc(NC(=O)N2CCN(S(C)(=O)=O)CC2)cc1	VDR inhibitor inconclusive, PLK1 PBD inh 27µM
Cc1ccc(Nc2nc(=O)c3cccnc3s2)cc1	none
CCOC(=O)CCCc1sc(N)nc1-c1[nH]c(=O)[nH]c1C	Sfp PPTase inh 22µM, PLK1 PBD inh inconclusive
O=C(c1cc(S(=O)(=O)Nc2ccccc2F)c(Cl)cc1Cl)N1CCN(CCO)CC1	none
O=C(O)c1ccc(CSc2nnc(-c3ccco3)n2-c2ccccc2)cc1	none
CC(=O)c1ccccc1NC(=O)COC(=O)c1ccccc1NC(=O)c1ccccc1	Sfp PPTase inh 28.2µM
COC(=O)c1ccc(C)c(NS(=O)(=O)c2ccc(C)c([N+](=O)[O-])c2)c1	PLK1 PBD inh inconclusive
CCc1cnc(Nc2nc(C(N)Cc3ccc(F)cc3)cs2)nc1 (stereo not drawn)	none (no result: VDR inhibitor, Sfp PPTase inh, Tau fibril ThT, Tau fluor cs, Tau fibril FP)
Cc1cccc([C@@H]2[C@@H]3C(=O)N(Cc4ccccc4)C(=O)[C@@H]3[C@]3(Cc4ccc(Cl)cc4)C(=O)N(c4ccc(Br)cc4)C(=O)N23)c1	none (no result: Tau fibril ThT, Tau fluor cs, Tau fibril FP)
Cc1onc(-c2ccccc2)c1C(=O)N/N=C/c1c[nH]c2ccccc12	PLK1 PBD inh 23.8µM, Tau fluor cs inconclusive, Tau fibril FP inconclusive
CCc1cccc(-n2nnc(-c3nsc(NC(=O)c4cccc(OC)c4)n3)c2C)c1	none (no result: Sfp PPTase inh, PLK1 PBD inh)
COc1ccc(CCNC(=O)Cn2cc(S(=O)(=O)Cc3ccccc3Cl)c3ccccc32)cc1OC	none (no result: Sfp PPTase inh, PLK1 PBD inh)
CC(C)=NOC[C@@H](O)COCc1ccco1	none (no result: VDR inhibitor, PLK1 PBD inh)
CC(=O)N1c2ccccc2N=C(c2ccc3c(c2)OCO3)C1C(=O)NCc1ccccc1 (stereo not drawn)	none (no result: VDR inhibitor, Sfp PPTase inh, Tau fibril ThT, Tau fluor cs, Tau fibril FP)
Cn1cc(Br)c(NC(=O)/C=C/C(=O)O)n1	Sfp PPTase inh 8.9µM
O=C(NCCc1c[nH]c2ccccc12)c1ccc2c(c1)OCO2	none (no result: Tau fibril ThT, Tau fluor cs, Tau fibril FP)
C(=C\c1ccco1)/c1nc2ccccc2[nH]1	Sfp PPTase inh 40µM
CCCCCCCCCCCCC/C=C/[C@@H](O)[C@H](CO)N(C)C	none (no result: PLK1 PBD inh)
CC(=O)c1ccc(OC2(C)CCN(Cc3csc4ccccc34)C2)cc1 (stereo not drawn)	none (no result: VDR inhibitor, Sfp PPTase inh, Tau fibril ThT, Tau fluor cs, Tau fibril FP)
CCN(Cc1ccccc1)C(=O)CN1C(=O)COc2ccc(S(=O)(=O)N3CCCCCC3)cc21	none
O=C(Nc1cccc(N=Cc2cc(Cl)cc(Br)c2O)c1)c1ccco1	Tau fibril ThT 16µM
Clc1cccc2c1Sc1ccccc1CC2N1CCNCC1 (stereo not drawn)	Sfp PPTase inh 56µM, Tau fibril ThT inconclusive
O=C(CCCc1ccccc1)N1CCN(C2CCCCC2)CC1	none (no result: Tau fibril ThT, Tau fluor cs, Tau fibril FP)
COc1ccc(-c2nc3ccccc3s2)cc1O	Tau fibril ThT inconclusive, PLK1 PBD inh 24µM, Tau fluor cs inconclusive
Cc1[nH]n(-c2ccccc2)c(=O)c1C=Nc1ccc(S(=O)(=O)Nc2nccs2)cc1	Tau fibril ThT inconclusive, PLK1 PBD inh 23.8µM
COC(=O)c1cccc(NC(=S)Nc2ccccc2Cl)c1	none (no result: Tau fibril ThT)
CCCCCCCC#Cc1ccccc1/C=N/S(=O)c1ccc(C)cc1 (stereo not drawn)	VDR inhibitor inconclusive, Sfp PPTase inh 25µM, Tau fibril ThT inconclusive, PLK1 PBD inh 15µM
CCN1C(=S)SC(=O)C1=C1C=C(C)N(CCOC)C(C)=C1	Sfp PPTase inh 50µM, Tau fibril ThT inconclusive (no result: VDR inhibitor, PLK1 PBD inh)
O=C(NCC(c1cccnc1)N1CCc2ccccc2C1)C(=O)Nc1ccc(F)cc1F (stereo not drawn)	Tau fibril ThT inconclusive (no result: Sfp PPTase inh, PLK1 PBD inh)
Cn1c(SCc2ccc(F)cc2)nc2ccc(C(=O)NCc3cccc(Cl)c3)cc21	none (no result: Sfp PPTase inh, PLK1 PBD inh)
O=C(/C=C/c1ccco1)Nc1nc(-c2ccc(F)c(F)c2)cs1	Sfp PPTase inh 22µM
COc1ccccc1CCNC(=O)c1ccc(NC(=O)N2CC(C)Sc3ccccc32)cc1 (stereo not drawn)	Tau fibril FP inconclusive (no result: Sfp PPTase inh, PLK1 PBD inh)
CC(C)n1c2ccccc2c2nnc(SCC(=O)Nc3ccccc3C(=O)O)nc21	PLK1 PBD inh 26.7µM
